The nature of assay [1]: ATG_PBREM_CIS: Attagene CIS-FACTORIAL HepG2 Assay for human Phenobarbital-responsive Enhancer Module (PBREM) (AID 2282955). Conditions: HepG2 PBREM cis-reporter, Attagene multiplexed transcription; actives raise or lower the signal. In a few lines:
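Readout: reporter mRNA, fluorescent RT-PCR fragments separated by capillary electrophoresis. System: HepG2 transiently transfected with cis-regulated reporter units. Exposure: 24 h. Analysis: bidirectional, DMSO baseline.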

Assay [2] deals with Paired box protein Pax-6 (Homo sapiens) (UniProt P26367). Briefly: ATG_Pax6_CIS: Attagene CIS-FACTORIAL HepG2 Assay for human Paired Box 6 (PAX6) (AID 2282956). The conditions noted are these: HepG2 CIS-FACTORIAL PAX6 reporter transcription, RNA readout; actives raise or lower the signal. In a few lines: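 DMSO-referenced bidirectional fits of reporter mRNA fluorescence; HepG2 with transient cis-promoter MRTUs, 24 h post-dose, RT-PCR plus capillary electrophoresis detection.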
Chain of Paired box protein Pax-6 (Homo sapiens) (P26367 whole entry, looked up): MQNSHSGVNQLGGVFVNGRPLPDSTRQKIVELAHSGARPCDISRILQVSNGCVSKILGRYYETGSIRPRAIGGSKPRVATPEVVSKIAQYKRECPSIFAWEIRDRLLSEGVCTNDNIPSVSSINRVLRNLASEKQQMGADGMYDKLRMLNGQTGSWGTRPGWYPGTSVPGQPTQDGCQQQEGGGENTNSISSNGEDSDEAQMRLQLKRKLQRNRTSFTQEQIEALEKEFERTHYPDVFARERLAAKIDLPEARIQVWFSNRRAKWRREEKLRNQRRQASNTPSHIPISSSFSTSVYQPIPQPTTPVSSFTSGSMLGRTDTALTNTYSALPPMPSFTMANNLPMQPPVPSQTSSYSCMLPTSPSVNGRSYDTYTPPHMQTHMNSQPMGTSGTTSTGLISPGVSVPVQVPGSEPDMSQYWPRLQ

Assay [3] in a line: ATG_PXRE_CIS: Attagene CIS-FACTORIAL HepG2 Assay for human Pregnane X Receptor Element (PXRE) (AID 2282957). Conditions: HepG2 Attagene CIS-FACTORIAL PXRE reporter, mRNA; actives raise or lower the signal. In a few lines:
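Read-out: fluorescence of reporter-specific RT-PCR products resolved by capillary electrophoresis, fitted bidirectionally relative to DMSO. Human HepG2 liver cells carried transfected cis-promoter reporter units and were exposed to chemicals for 24 h.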

A short description of assay [4]: ATG_RORE_CIS: Attagene CIS-FACTORIAL HepG2 Assay for human RAR-related Orphan Receptor Element (RORE) (AID 2282959). Conditions: HepG2 Attagene cis-factorial RORE reporter, mRNA; actives raise or lower the signal. In a few lines: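 Measured here: transcript induction of a cis-regulated reporter in HepG2 cells transiently transfected via FuGene 6. After 24 h, RNA was processed by RT-PCR and fluorescent capillary electrophoresis; DMSO defined baseline activity.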

The nature of assay [5]: ATG_Sox_CIS: Attagene CIS-FACTORIAL HepG2 Assay for human SRY-box transcription factor (SOX) (AID 2282960). Conditions: HepG2 Attagene cis-factorial SOX reporter, mRNA; actives raise or lower the signal. In a few lines:
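Using transiently transfected HepG2 cells, reporter transcription driven by cis elements was assessed 24 h after dosing. Signal was fluorescence of capillary-separated RT-PCR products, with DMSO defining baseline activity.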

The target of assay [6] is Transcription factor Sp1 (Homo sapiens) (UniProt P08047). Briefly: ATG_Sp1_CIS: Attagene CIS-FACTORIAL HepG2 Assay for human Specificity Protein 1 (Sp1) (AID 2282961). The conditions noted are these: HepG2 Sp1 cis-reporter transcription, actives raise or lower the signal. The method, boiled down: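 After transient transfection of HepG2 cells with cis-promoter reporter units and 24 h chemical treatment, reporter transcripts were quantified by RT-PCR and capillary electrophoresis fluorescence. Gain- and loss-of-signal fitted against DMSO.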
Chain of Transcription factor Sp1 (Homo sapiens) (P08047 whole entry, looked up): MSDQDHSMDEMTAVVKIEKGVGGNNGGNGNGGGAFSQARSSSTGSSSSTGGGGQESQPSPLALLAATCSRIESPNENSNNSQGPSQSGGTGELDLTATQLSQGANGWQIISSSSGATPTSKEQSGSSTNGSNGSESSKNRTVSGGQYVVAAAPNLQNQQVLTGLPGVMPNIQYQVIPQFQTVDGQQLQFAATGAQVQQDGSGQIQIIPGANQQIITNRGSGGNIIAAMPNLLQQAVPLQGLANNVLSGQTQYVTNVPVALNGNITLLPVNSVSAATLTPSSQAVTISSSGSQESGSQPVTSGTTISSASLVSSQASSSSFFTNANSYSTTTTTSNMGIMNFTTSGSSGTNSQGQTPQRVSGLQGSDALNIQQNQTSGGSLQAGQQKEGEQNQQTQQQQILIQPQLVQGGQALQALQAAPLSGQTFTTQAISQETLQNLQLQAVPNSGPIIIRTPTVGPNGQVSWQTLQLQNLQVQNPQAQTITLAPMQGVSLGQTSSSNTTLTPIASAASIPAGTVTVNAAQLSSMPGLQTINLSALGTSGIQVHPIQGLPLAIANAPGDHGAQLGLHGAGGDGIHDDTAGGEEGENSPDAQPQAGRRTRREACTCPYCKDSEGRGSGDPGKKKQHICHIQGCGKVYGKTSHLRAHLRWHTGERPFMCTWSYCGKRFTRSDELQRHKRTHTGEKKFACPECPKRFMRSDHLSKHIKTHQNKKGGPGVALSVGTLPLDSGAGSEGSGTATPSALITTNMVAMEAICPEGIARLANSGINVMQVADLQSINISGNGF

A short description of assay [7]: ATG_SREBP_CIS: Attagene CIS-FACTORIAL HepG2 Assay for human Sterol Regulatory Element Binding (SREBP) (AID 2282962). Conditions: HepG2 Attagene cis-factorial SREBP reporter, mRNA; actives raise or lower the signal. In a few lines:
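In this cis-format assay, HepG2 liver cells express reporters controlled by promoter elements responsive to native transcription factors. Exposure lasts 24 h; reporter mRNA fluorescence from capillary electrophoresis gives the signal, fitted bidirectionally against DMSO.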

In assay [8] the target is Signal transducer and activator of transcription 3 (Homo sapiens) (UniProt P40763). Briefly: ATG_STAT3_CIS: Attagene CIS-FACTORIAL HepG2 Assay for human Signal Transducer and Activator of Transcription 3 (STAT3) (AID 2282963). Conditions: HepG2, Attagene cis-factorial STAT3 reporter transcription; actives raise or lower the signal. In a few lines: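 Cis-factorial format: endogenous transcription factors in HepG2 drive transfected reporter units. After 24 h treatment, reporter RNA was reverse-transcribed, amplified, FAM-labelled and HpaI-digested before CE analysis; activity scored in both directions against DMSO.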
Chain of Signal transducer and activator of transcription 3 (Homo sapiens) (P40763 whole entry, looked up): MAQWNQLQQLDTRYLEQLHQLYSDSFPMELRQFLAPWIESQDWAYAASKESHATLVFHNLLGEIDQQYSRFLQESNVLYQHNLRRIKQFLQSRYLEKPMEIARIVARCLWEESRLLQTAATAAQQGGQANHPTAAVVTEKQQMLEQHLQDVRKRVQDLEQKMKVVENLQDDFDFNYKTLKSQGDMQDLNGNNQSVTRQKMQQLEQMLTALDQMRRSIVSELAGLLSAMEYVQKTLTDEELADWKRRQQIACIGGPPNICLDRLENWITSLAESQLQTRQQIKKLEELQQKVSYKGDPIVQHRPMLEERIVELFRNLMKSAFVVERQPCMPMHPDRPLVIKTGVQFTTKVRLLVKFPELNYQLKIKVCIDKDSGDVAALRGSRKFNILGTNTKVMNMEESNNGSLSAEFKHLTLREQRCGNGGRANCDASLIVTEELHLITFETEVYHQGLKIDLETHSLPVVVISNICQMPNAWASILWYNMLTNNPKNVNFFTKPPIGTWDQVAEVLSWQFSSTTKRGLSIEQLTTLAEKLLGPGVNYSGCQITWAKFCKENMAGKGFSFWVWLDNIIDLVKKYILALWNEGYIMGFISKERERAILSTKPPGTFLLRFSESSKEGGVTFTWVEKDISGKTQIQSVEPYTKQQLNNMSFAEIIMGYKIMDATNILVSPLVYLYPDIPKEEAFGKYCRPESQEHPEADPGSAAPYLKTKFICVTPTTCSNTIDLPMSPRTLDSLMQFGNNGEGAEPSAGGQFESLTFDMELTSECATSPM

The nature of assay [9]: ATG_TA_CIS: Attagene CIS-FACTORIAL HepG2 Assay for human TA Basal Promoter (AID 2282964). The conditions noted are these: HepG2 Attagene CIS-factorial TA basal promoter reporter; actives raise or lower the signal. The method, boiled down: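 Multiplexed mRNA reporter assay, HepG2, 24 h. Reporter cDNA amplified, 6-FAM primer-extended, HpaI-cut, CE-sized; DMSO = negative control and baseline.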

The nature of assay [10]: ATG_TCF_b_cat_CIS: Attagene CIS-FACTORIAL HepG2 Assay for human T-Cell-Factor with beta-catenin (TCF/b-cat) (AID 2282965). Conditions: HepG2 TCF/beta-catenin cis-reporter transcription, actives raise or lower the signal. The method, boiled down:
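Endogenous TCF/LEF activity read as reporter transcript level via RT-PCR and capillary electrophoresis fluorescence in transfected HepG2, 24 h exposure; gain or loss of signal fitted against DMSO controls.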

Assay [11] in a line: ATG_TAL_CIS: Attagene CIS-FACTORIAL HepG2 Assay for human TAL Basal Promoter (AID 2282966).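 Further: background control endpoint measuring basal TAL promoter reporter mRNA not a specific factor.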 Conditions: HepG2 Attagene cis-factorial TAL promoter reporter; actives raise or lower the signal. In a few lines:
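HepG2, transient MRTU transfection, 24 h compound exposure; RNA → oligo(dT) RT → PCR → 6-FAM primer extension → HpaI digest → CE fluorescence. Bidirectional curve fit vs DMSO. Background-control readout.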

A short description of assay [12]: ATG_TGFb_CIS: Attagene CIS-FACTORIAL HepG2 Assay for human Transforming Growth Factor (TGF) (AID 2282967). The conditions noted are these: HepG2 Attagene CIS TGFb reporter, mRNA transcription; actives raise or lower the signal. In a few lines:
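Transcript-level reporter readout: HepG2 transfectants, 24 h exposure, RNA to cDNA, reporter-specific PCR, fluorescent primer extension, capillary sizing against ROX standards. Gain- or loss-of-signal relative to DMSO.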

Assay [13] can be described thus: ATG_VDRE_CIS: Attagene CIS-FACTORIAL HepG2 Assay for human Vitamin D Receptor Element (VDRE) (AID 2282968). Conditions: HepG2 VDRE cis-reporter transcription, actives raise or lower the signal. The method, boiled down: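 Measures endogenous factor activity through cis-element-driven reporter transcripts in transiently transfected HepG2. Cells are treated 24 h; reporter mRNA is quantified by RT-PCR and capillary electrophoresis; fitting is bidirectional.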

Assay [14] addresses X-box-binding protein 1 (Homo sapiens) (UniProt P17861). Briefly: ATG_Xbp1_CIS: Attagene CIS-FACTORIAL HepG2 Assay for human X-box Binding Protein 1 (XBP1) (AID 2282972). The conditions noted are these: HepG2 XBP1 cis-element reporter, Attagene multiplex; actives raise or lower the signal. The method, boiled down: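 Changes in reporter transcript abundance, read by RT-PCR and capillary electrophoresis, reflect endogenous transcription factor activity. Transfected HepG2 cells received compound for 24 hours; DMSO defined baseline for bidirectional analysis.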

Assay [15] in a line: ATG_M_19_TRANS: Attagene TRANS-FACTORIAL HepG2 Assay for M19 Transcription Factor (Internal Marker) (AID 2282974; active means hit-call score of the fitted dose curve at least 0.9, where 1 is the maximum). The conditions noted are these: HepG2 Attagene TRANS-FACTORIAL M19 internal marker reporter. In a few lines: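 Gain-of-signal in reporter mRNA, relative to DMSO, was scored from capillary electrophoresis fluorescence. HepG2 cells carried transiently transfected multiple reporter transcription units and were incubated with test chemicals for 24 h.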

The nature of assay [16]: ATG_GAL4_TRANS: Attagene TRANS-FACTORIAL HepG2 Assay for GAL4 (Internal Marker) (AID 2282976; active means hit-call score of the fitted dose curve at least 0.9, where 1 is the maximum). The conditions noted are these: HepG2 Attagene TRANS GAL4 internal marker reporter. The method, boiled down:
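RT-PCR/capillary electrophoresis readout of reporter mRNA. HepG2, transient MRTU transfection (GAL4-UAS reporters), 24 h compound exposure. Background-control endpoint, positive direction vs DMSO baseline.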

In assay [17] the target is Nuclear receptor subfamily 1 group I member 3 (Homo sapiens) (UniProt Q14994). Kind of assay: ATG_CAR_TRANS: Attagene TRANS-FACTORIAL HepG2 Assay for human Constitutive Androstane Receptor (CAR) (AID 2282969; active means hit-call score of the fitted dose curve at least 0.9, where 1 is the maximum;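 further: activators raise reporter mRNA above DMSO so AC50 marks induction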). The conditions noted are these: HepG2 Attagene TRANS-FACTORIAL CAR reporter. In a few lines: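 Signal is reporter mRNA induction relative to DMSO, measured 24 h after dosing by RT-PCR with fluorescent primer extension and capillary electrophoresis. Human HepG2 liver cells carried transiently transfected chimeric NR-Gal4/GAL4-UAS reporter constructs.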
Chain of Nuclear receptor subfamily 1 group I member 3 (Homo sapiens) (Q14994 whole entry, looked up, the tested form may be a part): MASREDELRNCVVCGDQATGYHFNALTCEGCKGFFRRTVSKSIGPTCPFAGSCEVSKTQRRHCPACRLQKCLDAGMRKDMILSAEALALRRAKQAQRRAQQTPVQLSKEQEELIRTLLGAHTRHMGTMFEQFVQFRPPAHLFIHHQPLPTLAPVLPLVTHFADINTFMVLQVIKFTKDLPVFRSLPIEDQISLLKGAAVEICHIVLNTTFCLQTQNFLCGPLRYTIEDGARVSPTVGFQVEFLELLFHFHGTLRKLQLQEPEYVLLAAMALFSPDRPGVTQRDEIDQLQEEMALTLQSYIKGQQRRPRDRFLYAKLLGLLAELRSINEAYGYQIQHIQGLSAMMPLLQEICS

Assay [18] has as its target Estrogen receptor (Homo sapiens) (UniProt P03372). Briefly: ATG_ERa_TRANS: Attagene TRANS-FACTORIAL HepG2 Assay for human Estrogen Receptor alpha (ERa) (AID 2282970; active means hit-call score of the fitted dose curve at least 0.9, where 1 is the maximum). Conditions: HepG2 Attagene TRANS ERa GAL4 reporter, mRNA. In a few lines: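 Reporter mRNA induction after 24 hours, detected by fluorescent RT-PCR and capillary electrophoresis, gives the read-out. Cells are HepG2 transiently transfected with GAL4-UAS reporter transcription units responding to chimeric NR-Gal4. Activity is taken as gain of signal over DMSO baseline.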

Assay [19] can be described thus: ATG_PPRE_CIS: Attagene CIS-FACTORIAL HepG2 Assay for human Peroxisome Proliferator-activated Response Element (PPRE) (AID 2282958). The conditions noted are these: HepG2 PPRE cis-element reporter, Attagene transcription factor profiling; actives raise or lower the signal. The method, boiled down: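 After human HepG2 hepatoma cells were transiently transfected with cis-promoter reporter constructs, they were exposed to test chemicals for 24 hours. Reporter RNA was then reverse-transcribed, PCR-amplified, FAM-labeled, HpaI-digested and quantified by capillary electrophoresis.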

Structures are written as SMILES. Records with an inconclusive call do not appear. Activity calls are given as the source filed them. How the source made its calls, unless noted: active means hit-call score of the fitted dose curve at least 0.9, where 1 is the maximum; inactive means score below 0.9.

What is called AC50 is the concentration at which the activity in the assay is half-maximal.

Chain of X-box-binding protein 1 (Homo sapiens) (P17861 whole entry, looked up): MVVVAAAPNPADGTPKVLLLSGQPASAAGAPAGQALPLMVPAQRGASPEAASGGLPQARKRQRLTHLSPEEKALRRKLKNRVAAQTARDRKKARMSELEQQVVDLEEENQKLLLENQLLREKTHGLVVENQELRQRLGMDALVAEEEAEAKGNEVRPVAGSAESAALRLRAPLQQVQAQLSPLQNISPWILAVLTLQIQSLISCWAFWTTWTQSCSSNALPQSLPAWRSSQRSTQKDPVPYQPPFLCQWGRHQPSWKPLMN
Chain of Estrogen receptor (Homo sapiens) (P03372 whole entry, looked up, the tested form may be a part): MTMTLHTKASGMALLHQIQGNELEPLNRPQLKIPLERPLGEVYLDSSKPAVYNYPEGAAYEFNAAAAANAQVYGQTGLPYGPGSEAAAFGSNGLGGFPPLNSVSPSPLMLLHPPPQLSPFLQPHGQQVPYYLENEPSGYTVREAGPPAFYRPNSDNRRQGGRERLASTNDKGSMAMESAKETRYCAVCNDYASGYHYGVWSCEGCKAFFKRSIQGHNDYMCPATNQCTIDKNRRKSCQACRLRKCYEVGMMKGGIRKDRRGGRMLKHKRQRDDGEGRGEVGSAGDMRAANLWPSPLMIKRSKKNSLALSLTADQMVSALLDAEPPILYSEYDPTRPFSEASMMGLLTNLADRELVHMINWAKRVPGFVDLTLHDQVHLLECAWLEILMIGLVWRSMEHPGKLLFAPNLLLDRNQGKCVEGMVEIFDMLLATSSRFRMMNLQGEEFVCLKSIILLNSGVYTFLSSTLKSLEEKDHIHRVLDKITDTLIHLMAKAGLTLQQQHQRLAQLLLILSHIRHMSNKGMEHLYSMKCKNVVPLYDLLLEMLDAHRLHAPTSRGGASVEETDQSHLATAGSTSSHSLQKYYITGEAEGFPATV

In the case of `S=c1[nH][nH]c(=S)s1`, the outcome in assay [1], in assay [2], in assay [3], in assay [4], in assay [5] and in [6] was inactive. The result in assay [7], in [8], in [9], in [10], in assay [11] and in assay [12] was inactive. The outcome in assay [13], in assay [14], in [15] and in assay [16] was inactive.

Turning to `COC(=O)c1ccc(C(=O)OC)cc1`, the result in [1], in [2], in assay [3], in assay [4], in [5] and in [6] was inactive. Also, the call in assay [7], in [9], in [10], in [11], in [12] and in [13] was inactive. The result in assay [14], in [15] and in assay [16] was inactive.

As for `NC(N)=S`, the outcome in assay [1], in assay [2], in [3], in [4], in assay [5] and in assay [6] was inactive. Moreover, the molecule was classed as inactive in assay [7], in [8], in [9], in assay [10], in assay [11] and in assay [13]. Moreover, the outcome in [14] and in assay [16] was inactive.

Take `CC(C)OB(OC(C)C)OC(C)C`: the result in assay [1], in assay [2], in assay [3], in [4], in assay [5] and in assay [6] was inactive. The outcome in [7], in assay [9], in assay [10], in assay [11], in [12] and in assay [13] was inactive. Moreover, the molecule was classed as inactive in assay [14], in assay [15] and in assay [16].

As to `CC1=CC(C)C(C=O)C(C)C1` (stereo unspecified) (tested in a mixture with another compound), the result in assay [1], in assay [2], in [4], in [5], in [6] and in assay [7] was inactive. Further, the molecule was classed as inactive in assay [8], in assay [9], in assay [10], in assay [11], in assay [12] and in assay [17]. Moreover, the call in assay [18] and in [14] was inactive. Also, the half-maximal activity concentration (AC50) in assay [3] was 15.9 µM (active); in assay [13], 28.8 µM (active).

As for `CCCCCc1cccc(=O)o1`, the outcome in [1], in assay [2], in assay [19], in assay [4], in assay [5] and in [7] was inactive. The result in assay [8], in assay [9], in [10], in assay [11], in assay [12] and in assay [13] was inactive. In addition, the molecule was classed as inactive in [18], in assay [14] and in assay [15]. In addition, the half-maximal activity concentration (AC50) in assay [3] was 25.1 µM (active).

As for `CC(=O)CCC=C(C)CCC=C(C)C`, the result in [1], in assay [2], in assay [4], in [5], in [6] and in assay [7] was inactive. The outcome in assay [8], in assay [9], in assay [11], in [12], in [17] and in assay [18] was inactive. For the same molecule, in assay [14], the molecule was called inactive. Also, the values for the AC50 in assay [3] and in assay [13] were 6.98 µM (active) and 7.02 µM (active), respectively.

For `C=CC(C)CCCC(C)(C)O` (stereo unspecified), the result in assay [1], in assay [2], in assay [3], in assay [19], in assay [4] and in assay [5] was inactive. The result in [7], in assay [9], in assay [10], in [11], in assay [12] and in assay [13] was inactive. For the same molecule, the outcome in assay [17] and in assay [14] was inactive.

The values above are taken from PubChem BioAssay (EPA / NIEHS).
